High-throughput results deposited in PubChem by The Scripps Research Institute Molecular Screening Center.
Shown are actives, neighbours in structure and some others; about 2.2% of the full set was active somewhere.
M1 antag: human M1 muscarinic receptor antagonists, primary screen, CHO-K1 cells, Fluo-8 calcium fluorescence, 1536-well. CHO-K1 hM1, ACh EC80 antagonist. inhibition, % at 3 µM. actives 1.3% (n = 360,000);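 active means percent inhibition above its own plate's cutoff, namely the mean of that plate's compound wells plus 3 SD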;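 further: peak over basal fluorescence ratio during 140 s after agonist addition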
Target sequence (P11229 whole entry, looked up): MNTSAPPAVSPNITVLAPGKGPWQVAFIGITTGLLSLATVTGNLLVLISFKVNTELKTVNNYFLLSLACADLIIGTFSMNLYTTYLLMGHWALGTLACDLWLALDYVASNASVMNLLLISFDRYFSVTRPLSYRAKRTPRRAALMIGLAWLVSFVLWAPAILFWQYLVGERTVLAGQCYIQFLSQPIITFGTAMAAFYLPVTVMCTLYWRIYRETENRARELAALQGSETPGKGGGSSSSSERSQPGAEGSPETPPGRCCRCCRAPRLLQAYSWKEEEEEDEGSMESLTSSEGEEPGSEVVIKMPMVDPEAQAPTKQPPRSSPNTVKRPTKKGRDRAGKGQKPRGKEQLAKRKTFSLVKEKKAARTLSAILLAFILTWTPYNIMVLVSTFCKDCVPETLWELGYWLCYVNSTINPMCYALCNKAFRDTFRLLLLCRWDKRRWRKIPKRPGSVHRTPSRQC
CHRM1 PAM: human M1 muscarinic receptor positive allosteric modulators, primary screen, CHO-K1 cells, Fluo-8 calcium fluorescence, 1536-well. AID 588819, 2011. activation, % at 3 µM. CHO-K1 hM1, ACh EC20; 0% = ACh EC20, 100% = maximal ACh. Muscarinic acetylcholine receptor M1 (Homo sapiens), P11229. actives 0.088% (n = 360,000); in the data active means activation above about 19%, passing the limit was not always enough
M1 ag: human M1 muscarinic receptor agonists, primary screen, Fluo-8 calcium fluorescence, CHO-K1 cells, HTS; CHO-K1 hM1, agonist mode; 0% DMSO, 100% acetylcholine EC100; Muscarinic acetylcholine receptor M1 (Homo sapiens), P11229; activation, % at 3 µM; AID 588814, 2011; actives 0.33% (n = 360,000);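 active means activation above the run's mean compound activation plus 3 SD, cut at about 16% in these data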;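 further: peak over basal fluorescence ratio within a 140 s kinetic read after compound addition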
CHRM4 antagonist: human M4 muscarinic receptor antagonists, primary screen, CHO cells, Fluo-8 calcium fluorescence; CHO-hM4 cells, ACh EC80; actives 0.73% (n = 360,000); inhibition, % at 3 µM;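 active means inhibition above its plate's cutoff, the mean inhibition of sample wells plus 3 SD, cut at about 27% in these data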
CHRM4 PAM: human M4 muscarinic receptor positive allosteric modulators, primary screen, CHO-K1 cells, Fluo-8 calcium fluorescence; CHO-K1 hM4/Gqi5, ACh EC20; 0% = ACh EC20, 100% = maximal ACh; activation, % at 3 µM; actives 0.4% (n = 360,000);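 active means activation above its plate's cutoff, the mean activation of sample wells plus 3 SD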
CHRM4 agonist: human M4 muscarinic receptor agonists, primary screen, CHO-K1 cells, Fluo-8 calcium fluorescence; CHO-K1 hM4/Gqi5; vehicle 0%, full acetylcholine response 100%; Muscarinic acetylcholine receptor M4 (Homo sapiens), P08173; actives 0.14% (n = 360,000); activation, % at 3 µM;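 active means activation above the run mean over all test wells plus 3 SD, cut at about 32% in these data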;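 further: peak over basal fluorescence ratio per well then scaled between controls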
A number is an active result; – = inactive; · = not tested or not shown; ! = not confirmed by another sample.

SMILES	M1 antag	CHRM1 PAM	M1 ag	CHRM4 antagonist	CHRM4 PAM	CHRM4 agonist
CCCOC1CCCN(C(=O)c2ccc(OC)c(OC3CCN(C(C)C)CC3)c2)C1 (stereo not given)	–	–	–	–	–	–
O=C(NCCc1ccccc1)c1ccc(NC(=O)c2cccnc2)cc1	–	–	–	–	–	–
O=C(NC(c1ccccc1)C(Cl)Cl)c1ccccc1 (stereo not given)	–	–	–	–	–	–
Cc1cc(C)c2c(=O)n(CC(=O)Nc3ccc(Cl)cc3)sc2n1	–	–	–	31	–	61
Clc1cccc(Cl)c1CSc1nnc(-c2ccncc2)s1	43.3	–	59.9	–	–	–
COc1ccc(/C=N/NC(=O)c2ccoc2C)cc1O	–	–	–	–	32	–
O=C1NC(=Nc2cccnc2)S/C1=C/c1ccc(F)cc1	–	–	–	–	16.0	–
CCN(CC)CCNC(=O)c1ccc(NC(=O)c2ccc(S(=O)(=O)N(C)c3ccccc3OC)cc2)cc1	41.3	–	–	–	–	–
CN(C)CCCNc1ncnc2scc(-c3ccccc3)c12	48.1	–	–	–	–	–
N#CCCN(C(=O)COC(=O)c1ccc(CNS(=O)(=O)c2ccc(F)c(Cl)c2)cc1)c1ccc(F)cc1	79	–	–	50	–	–
CCn1c(=O)c(C(=O)NCc2ccccc2)c(O)c2ccccc21	–	–	–	–	–	–
C=CCOc1ccccc1CN1CCC(Cc2ccccc2)CC1	–	–	–	–	–	–
O=C(COc1ccc(Br)cc1Cl)c1ccc[nH]1	–	–	–	–	–	–
NC1=NC(=O)C(=Cc2ccccc2)S1	–	27	–	–	–	–
O=C1N/C(=N\N=C\c2cccs2)SC1Cc1ccc(Cl)cc1Cl (stereo not given)	–	–	–	–	–	–
OCc1ccccc1OCCCN1CCC(Cc2ccccc2)CC1	33.2	–	–	–	–	–
C=CCC1(CC=C)CCCN1C(=O)c1cc(COc2cncc(Cl)c2)on1	40	–	–	–	–	–
CCOCCn1ccc2c(OCC(=O)Nc3ccccc3OC)cccc2c1=O	30	–	–	–	–	–
Cc1ccc2c(COC(=O)CC3Sc4ccccc4NC3=O)cc(=O)oc2c1C (stereo not given)	–	–	–	–	–	–
COCCNCc1ccccc1	–	–	–	–	–	–
O=C(Cc1ccc(NC2=NC3CS(=O)(=O)CC3S2)cc1)NCc1ccccc1 (stereo not given)	–	–	–	–	–	–
COc1ccc(/C=C/CN2CCCC(CCC(=O)NCc3ccc(F)c(F)c3)C2)cc1 (stereo not given)	84	–	–	71	–	–
C=C1C(=O)c2sccc2C(c2ccc(OC)c(OC)c2)C1COC(C)=O (stereo not given)	–	–	–	30.2	–	–
C=CCOc1ccccc1C(=O)/C=C1/C(=O)Nc2ccccc21	–	–	–	–	–	–
CCn1nc(C(=O)O)c(=O)c2cc3c(cc21)OCO3	–	–	–	34	–	–
SMILES	M1 antag	CHRM1 PAM	M1 ag	CHRM4 antagonist	CHRM4 PAM	CHRM4 agonist
CCCC(=O)N1CCN(c2nc3ccc(Br)cc3s2)CC1	–	–	–	–	28.9	–
Cc1ccc(N/C(N)=N/c2nc(C)cc(N3CCCCC3)n2)c(C)c1	34	–	–	–	–	–
Cc1ccc(S(=O)(=O)N2CCC(C(N)=O)CC2)cc1C(=O)NC1CCCCC1	–	–	–	–	21	–
CN(C)S(=O)(=O)c1cc(NC(=O)c2ccc(-n3ccnc3)c([N+](=O)[O-])c2)ccc1Cl	25.5	–	–	–	–	–
Cc1ccc(C2(c3noc(CN(C)Cc4cccnc4)n3)CCCC2)cc1	–	–	–	–	–	–
Cc1ccc(NC(=O)c2cc3ccccc3o2)nc1	–	–	–	–	–	–
O=C(CCc1ccccc1)NC(NC(=S)Nc1ccc(Cl)cc1)C(Cl)(Cl)Cl (stereo not given)	23.5	–	–	–	–	–
O=C(NCc1ccc(F)cc1)C(c1cccnc1)N(C(=O)c1csnn1)c1ccccc1 (stereo not given)	–	–	–	–	–	–
CCN(CC)CCNC(=O)c1ccc(NC(=O)c2cccc(S(=O)(=O)Nc3ccc(C)cc3)c2)cc1	97.7	–	–	43.5	–	–
O=C(O)c1ccc(N/N=C/c2cn(Cc3ccc(F)cc3)c3ccccc23)cc1	–	–	–	–	–	–
Clc1ccc(C(c2cccs2)N2CCNCC2)cc1 (stereo not given)	45	–	–	–	–	–
OCCN(CCO)CC(O)CN1c2ccccc2Sc2ccccc21 (stereo not given)	–	–	–	–	–	–
CCCS(=O)(=O)NC(=O)C1(C)CCCN(C(=O)c2ccc3ccccc3c2)C1 (stereo not given)	–	–	–	–	17	–
COc1ccc(N(CC(=O)N2CCCCCC2)S(C)(=O)=O)cc1Cl	–	–	–	–	–	–
CCN(CC)C1CCN(C(=O)c2cc(COc3ccc(F)cc3Cl)on2)C1 (stereo not given)	69.5	–	–	–	–	–
O=[N+]([O-])c1cc([N+](=O)[O-])c(Oc2cccc3ccccc23)cc1NN1CCCCC1	–	30	–	–	30	–
CCOC(=O)Cc1csc(SCC(=O)Nc2cc(Cl)ccc2Oc2ccccc2)n1	–	–	–	45	–	–
NC(Cc1ccc(C(F)(F)F)cc1)c1csc(Nc2ncccn2)n1 (stereo not given)	–	–	–	–	–	–
O=C(Cn1cnc2c(NCc3ccccc3)ncnc21)NCc1ccccn1	–	–	–	–	–	–
CCOc1ccc(-c2c(C(=O)N/N=C(\C)c3cccs3)nnn2-c2nonc2N)cc1	–	–	–	–	–	–
COc1ccccc1C(=O)NC1CC2CCCC(C1)N2Cc1ccccc1 (stereo not given)	39	–	–	–	–	–
COc1ccc(NC(=O)/C(Cl)=C(/Cl)S(=O)Cc2ccc(Cl)cc2)cn1 (stereo not given)	–	–	–	30.2	–	–
O=C(Nc1ccc2c(c1)OCO2)Nc1ccc2c(c1)OCO2	–	–	–	–	–	–
